In ChEMBL document CHEMBL4513216, “Probing the Open Global Health Chemical Diversity Library for Multistage-Active Starting Points for Next-Generation Antimalarials” (ACS Infect Dis, 2020) one finds INHIBITION data, which are given here for 110 compounds.

Screen size: about 69,000 compounds; about 8,600 (12%) showed an effect of 50% or more. Shown is part of a subset that was picked to be rich in strong results.

For this assay, the system named is Plasmodium berghei. The experiment in a line: Screen against P. berghei liver stage (PbLuc), transformed with Luciferase, at 10uM. Type of assay: functional, HepG2. Conditions: tested at 10 uM.
In the case of `Fc1ccc(NCc2ccncc2)c(OC(F)F)c1`, the INHIBITION is on record as 73.2%.
The same measure for `Cc1cc(C)n(C2CCCN(C(=O)Cc3cccc(F)c3)C2)n1` (stereo not given): 19.4%.
For `NCCO[C@H]1C[C@@H](O)C12CCN(C(=O)CCOc1ccccc1)CC2`, the INHIBITION turned out to be 5.67%.
For `CN(CCN1CCCCCC1)c1nccc(N2CCC(O)C2)n1` (stereo not given), the INHIBITION is given as 27.6%.
On to `FC(F)(F)c1cc(C2CCNCC2)nc(-c2ccsc2)n1`, for which the INHIBITION is 1.62%.
Regarding `O=C(NCC1CC1)[C@H]1CN(Cc2nccs2)C[C@H]2OCC[C@@H]12`, the INHIBITION is recorded as 17.7%.
With `O=S(=O)(c1cccnc1)N1C[C@H]2CC[C@@H](C1)N(Cc1ccccc1)C2`, the INHIBITION is given as 18.6%.
On to `CCc1noc(CS(=O)(=O)C(C)c2nc(C3CC3)no2)n1` (stereo not given), for which the INHIBITION amounted to 51.5%.
The same measure for `O=C(c1c[nH]cn1)N1CCCn2c(CN3CCCCC3)nnc2C1`: -56.3%; for `COC(=O)C(CO)NC(=O)c1cn(Cc2ccccc2F)nn1` (stereo not given): -4.4%; for `CC(C)c1nc(C(=O)N2CCc3ccccc3C2C(=O)O)cs1` (stereo not given): 6.61%.
For the compound `O=C(c1cccnc1)N1CCSCC1`, the INHIBITION is 35.7%.
With `COCC(=O)N1CCOC(c2cccc(-c3cncnc3)n2)C1` (stereo not given) the figure was 38.2%; with `CN1CC(=O)N(c2ccsc2)CC12CCN(C(=O)N1CCCC1)C2` (stereo not given), -5.05%.
With `Cc1nn(C)c(Cl)c1C1CCCN1CC(=O)N1CCOCC1` (stereo not given), the INHIBITION was found to be 33.6%.
For `COc1ccc(CCN2CCCC(CN(C)Cc3ccc(C)o3)C2)cc1` (stereo not given), the INHIBITION was 70.6%.
As to `N#CCCN(CC(=O)Nc1ccc(Br)cc1Cl)Cc1cccnc1`, the INHIBITION stood at 64.3%.
`CC(C)n1c(C(=O)N2CCCC2)nc2c1CCN(c1ncccn1)C2`: the INHIBITION is reported as 33.4%.
Regarding `COc1cccc(-c2noc3c2CN(c2ncnc4c2CCC4)CC3)c1`, the INHIBITION is reported as 89.6%.
The same measure for `COc1ccc(CN2C[C@@H]3OCCN(CCN(C)C)[C@@H]3C2)cc1`: 26.4%; for `COC(=O)c1sccc1CN1CCN(C(=O)c2ccc(C)o2)CC1`: 30.9%; for `CNC(=O)CC1COCCN1C(=O)C1(c2ccc(Cl)cc2)CCC1` (stereo not given): 52.1%.
Consider `CC(C)(C)NC(=O)c1ccc(COCC(F)(F)F)o1`, for which the INHIBITION turned out to be 14.2%.
For the compound `Cc1nc2cc(O)nn2c(C)c1CCC(=O)N(C)Cc1cscn1`, the INHIBITION is -16.6%.
For the compound `Cc1nnc2n1CCN(C(=O)c1cc3cc(F)ccc3[nH]1)C2`, the INHIBITION was 14.1%.
For `COCCC(=O)Nc1cnn(COc2ccc(F)cc2Cl)c1`, the INHIBITION came out at 50.4%.
`COc1ccc(CNC[C@H]2COCc3nc4cccnc4n32)cc1`: the INHIBITION was determined as 6.55%.
As for `O=S(=O)(NC1CCCCC12OCCO2)c1cc(F)cc(F)c1` (stereo not given), the INHIBITION amounted to 6.83%.
The same measure for `COc1cccc(CNc2cnn(CC(F)F)c2)c1`: 8.53%; for `O=C1CN(C(=O)C2CN(c3cccc(Cl)c3)CCO2)CCN1` (stereo not given): 3.46%.
Take `COCCN1CCc2cc(C(=O)O)c(-c3ccoc3)nc2CC1`: the INHIBITION is 42.7%.
The same measure for `CSc1ccc(C(=O)N2C[C@@H]3CC[C@H]2CN(Cc2ccccc2)C3)cc1`: 39.1%; for `O=C(c1ccco1)N1CCCC2(C1)CN(c1nncs1)CCO2` (stereo not given): 45.7%.
Regarding `Cc1c(CC(C#N)C(=O)Nc2cccc(O)c2)cnn1C` (stereo not given), the INHIBITION is listed as 20.4%.
With `COCCN(Cc1cccs1)c1nc(CCN)nc2ccccc12` the figure was -17.3%; with `O[C@@H]1CC(CNCc2ccccn2)(COc2cccnc2)C[C@@H]1O` (stereo not given in full), -36%.
The same measure for `O=C(Cc1cn2ccsc2n1)N1CCCC(n2cccn2)C1` (stereo not given): -1.12%.
On to `Cc1nc(C)n(CC2CCCN(Cc3nnc(C4CC4)o3)C2)n1` (stereo not given), for which the INHIBITION is listed as 2.05%.
With `CCOc1ccc(C(=O)Nc2c(C)nc3scc(C)n3c2=O)cc1` the figure was 5.58%; with `c1cnnc(N2CCCC2CNc2ncnc3c2CCC3)c1` (stereo not given), -24.2%.
With `Cc1ncsc1CNc1cccc(OCCN2CCCC2)c1`, the INHIBITION is recorded as 48.5%.
In the case of `CN(C)C(=O)N1C[C@@H](C(=O)NCc2ccco2)C[C@H]2OCC[C@H]21`, the INHIBITION stood at -28%.
Take `CCN1CCC(CC(=O)N(C)C(C)c2cncs2)CC1` (stereo not given): the INHIBITION was 0.825%.
For `Cc1cccc(-c2noc(CN3CCC(c4ccn[nH]4)CC3)n2)c1`, the INHIBITION is given as -39.6%.
The same measure for `Cc1cc(C(=O)N2CCc3nc(C4CCCCN4)ncc3C2)cs1` (stereo not given): -17.7%.
With `CCc1ocnc1C(=O)N1CCCC(n2nc(C)nc2C)C1` (stereo not given), the INHIBITION turned out to be 11.715%.
As for `CCc1c(C)nn2c(O)cc(C3CCN(C(=O)c4ccn(C)n4)C3)nc12` (stereo not given), the INHIBITION is recorded as 3.623%.
In the case of `CSc1ccc(CN(C)Cc2noc(C(C)(C)C)n2)cc1`, the INHIBITION is recorded as 56.9%.
Turning to `CCc1nnc(C(C)N2CCN(CCC(C)(C)C)CC2)o1` (stereo not given), the INHIBITION worked out at 62.4%.
With `Cc1cnc(NC2CCN(CC(=O)Nc3ccccc3)CC2)nc1C` the figure was 14.8%; with `CN(C)Cc1ccnc(C2CCCN2Cc2cccc(F)c2F)n1` (stereo not given), 15.9%; with `Cc1nn(C)c(C)c1C1CCCN1Cc1nc(-c2cccs2)no1` (stereo not given), -2.53%.
`CSCCCNC(=O)c1coc(Cn2cnc3ccccc32)n1`: the INHIBITION came out at 25.1%.
The same measure for `CC(C)n1nc(CN2CCCC2)c2c1CN(CC1CC1)CC2`: 58.3%.
Turning to `c1cc(CNCC2CNc3ccnn3C2)cc(N2CCOCC2)n1` (stereo not given), the INHIBITION turned out to be 62.1%.
In the case of `Cc1ccsc1CNC(=O)c1ccc(N2CCNC2=O)cc1`, the INHIBITION stood at 25.2%.
For the compound `Cc1nc(N2CCCN(C(=O)c3ccsc3)CC2)c2cnn(C)c2n1`, the INHIBITION was 14.4%.
In the case of `CCOc1ccc(C(=O)CCC(=O)NCc2csc(N)n2)cc1C`, the INHIBITION came out at 56.1%.
With `O=C(C1CC1)N1CCc2c(ncnc2N2CCN3CCCC3C2)C1` (stereo not given) the figure was 46.6%; with `CCc1noc(C(C)N2CCN(C)CC2)n1` (stereo not given), -5.25%; with `CN(Cc1ccccn1)C(=O)[C@H]1CO[C@H]2CCN(CC3CC3)C[C@H]2C1`, 11.3%.
Consider `CC(=O)N1CCc2c(nc(N(C)C)nc2N(C)CC2CCCO2)C1` (stereo not given), for which the INHIBITION is given as 41.4%.
The same measure for `O=C(NCCc1ccccn1)Nc1cc(C(F)(F)F)c[nH]c1=O`: 1.62%; for `CSCc1cc(C(=O)NC2(C#N)CCSC2)ccc1F` (stereo not given): -77.6%; for `O=C1CCCC2=Nc3nonc3NC(c3ccc(Cl)cc3Cl)C12` (stereo not given): 57.8%.
`c1cnc2[nH]c(C3CCNCC3)c(CN3CCOCC3)c2c1`: the INHIBITION amounted to 6.32%.
`COCc1n[nH]c2c1CN(Cc1ccccn1)C2`: the INHIBITION was found to be 47.5%.
The same measure for `COc1c[nH]c(C(=O)N2CCN(c3ccc(Cl)cc3)CC2)cc1=O`: 13.9%; for `CN(C)S(=O)(=O)N1CCC(c2n[nH]cc2-c2ccnc(N)c2)C1` (stereo not given): -9.215%.
For `N#Cc1ccc(CN2C(=O)c3ccccc3CS2(=O)=O)cc1`, the INHIBITION is given as -9.35%.
Take `CC(C)c1noc(CN(Cc2cccnc2)C2CN3CCC2CC3)n1` (stereo not given): the INHIBITION is 77.5%.
Take `O=C(c1ccoc1)N1CCOCC2(CCN(C3CCOCC3)C2)C1` (stereo not given): the INHIBITION was 34.4%.
The same measure for `O=C(NCC(O)c1ccoc1)Nc1cccs1` (stereo not given): 19.8%; for `O=C(O)c1cn(-c2ccccn2)c(=O)c2ccccc12`: -44.2%.
With `CCN(CC1CCCO1)C(=O)Nc1cccc(N2CCOCC2)c1` (stereo not given) the figure was 54.4%; with `Cn1nnc2c1CCN(Cc1ccccn1)C2COCc1ccccc1` (stereo not given), 21.3%; with `O=C(C1CCC2(CCN(CC3CC3)CC2)O1)N1CCCC1` (stereo not given), 1.34%.
With `COCC(NC(=O)c1ccco1)c1cccc(C(F)(F)F)c1` (stereo not given), the INHIBITION is given as -31.6%.
Consider `COc1c(Br)c(CC2CC(CO)=NO2)c(OC)c2c1OCO2` (stereo not given), for which the INHIBITION worked out at 22.6%.
For `CO[C@@H]1CN(c2ccccc2)S(=O)(=O)[C@@]12CCN(Cc1cncs1)C2`, the INHIBITION is reported as 41.9%.
In the case of `COC(=O)COn1c(SC)nc2ccccc2c1=O`, the INHIBITION was found to be 48%.
With `CC(C)C1CN(C(=O)c2cc(=O)[nH]c(=O)[nH]2)CCC(=O)N1CC1CC1` (stereo not given), the INHIBITION is 9.35%.
With `N[C@H]1CN(C(=O)c2ccccc2Oc2ccccc2)C[C@@H]1C1CC1`, the INHIBITION is reported as 31.2%.
With `CN1CCNC(=O)C12CCN(C(=O)c1ccc3[nH]c(=O)[nH]c3c1)CC2`, the INHIBITION amounted to 38.2%.
Turning to `CC(C(=O)NCCOc1ccc(F)cc1)n1cncn1` (stereo not given), the INHIBITION came to -44.3%.
With `CCc1noc(C(C)N2CCN(S(=O)(=O)N3CCCC3)CC2)n1` (stereo not given) the figure was -11.4%.
In the case of `O=C(c1ccsc1)N1CCC2(CCN2Cc2ccc(F)cc2)C1` (stereo not given), the INHIBITION was determined as -7.7%.
As for `Cc1cccc(NC(=O)N2CCC(CO)(Nc3ccccc3)CC2)c1`, the INHIBITION was found to be -15.96%.
With `CSc1nccc(N2C[C@@H](CN3CCCCC3)[C@@H](CO)C2)n1` the figure was 55.7%.
In the case of `O=C(NC1CCN(c2ncccn2)CC1)c1cc2c(cc1O)CCCC2`, the INHIBITION came out at 55%.
For `CC(Cn1cccn1)NCc1ccc(OCc2ccncc2)cc1` (stereo not given), the INHIBITION was determined as 56.4%.
Take `Cn1cc(S(=O)(=O)N(CC(F)(F)F)C2CC2)cc1C(N)=O`: the INHIBITION was -29.2%.
Regarding `CCN(c1ccc(C(=O)NCc2cc[nH]n2)cc1)C(C)C`, the INHIBITION was 82.6%.
For `CC(c1ccco1)N(C(=O)NCc1ccon1)C1CC1` (stereo not given), the INHIBITION is 72.6%.
Consider `COCCN1C(=O)[C@]2(CC[C@@H]3CN(Cc4ccccc4F)C[C@@H]32)N=C1C`, for which the INHIBITION amounted to 14.9%.
On to `CCN(CC)c1ncc(CNC2CCc3nc(C)nn3C2)s1` (stereo not given), for which the INHIBITION stood at 4.22%.
Regarding `CCc1nnc2n1CCN(Cc1ccc3c(c1)OCCO3)C2`, the INHIBITION is 18.9%.
`Cc1ccc(CC2CCCN(S(C)(=O)=O)C2)nc1` (stereo not given): the INHIBITION was 21.9%.
On to `CC1(NC(=O)CNC(=O)C(C)(C)C)CCc2ccccc2C1` (stereo not given), for which the INHIBITION is recorded as -2.43%.
Turning to `CC(C)c1ccc2c(c1)C1(CC(=O)Nc3[nH]ncc31)C(=O)N2C` (stereo not given), the INHIBITION is 17.7%.
As for `Cn1ncc2c1CCCC2NCc1cccc2c1OCCCO2` (stereo not given), the INHIBITION was found to be 50.3%.
For the compound `Cc1c(C2CC(=O)Nc3c2cnn3C(C)C)cnn1C` (stereo not given), the INHIBITION is recorded as 24.7%.
The same measure for `CCNC(=O)C1CCN(c2cc(-c3ccccc3)nc3cc(C)nn23)C1` (stereo not given): 56.5%; for `O=C(C1=CCCCC1)N1CCC2(CC1)COC(COc1ccccn1)C2` (stereo not given): 3.41%; for `Cc1nc2cc(C(=O)N3C[C@@H](NS(C)(=O)=O)[C@H](C(C)C)C3)ccc2[nH]1`: 39%.
The same measure for `CC(O)CN1CCN(Cc2coc(-c3ccccc3Cl)n2)CC1` (stereo not given): -66.7%; for `Cc1ccsc1CNC(=O)c1ccc(N2CCOC2=O)cc1`: 56.8%.
Regarding `O=C(NCCN1CCCC1)c1cc2c(s1)CCN2c1ncccn1`, the INHIBITION was determined as 61.1%.
On to `CC(C)c1noc(CCCC(=O)N2CCC(Cc3cccnc3)CC2)n1`, for which the INHIBITION was determined as 27.1%.
`Cc1cccc(CN2C[C@@H]3CN(C(=O)c4cnoc4C)C[C@@H]3C2=O)n1`: the INHIBITION is 1.34%.
